# In all, about 400,000 compounds went through this assay and about 2,100 (0.53%) were called active. Inconclusive results (about 14%) are left out. The sample holds actives, similar compounds and a random draw of the others, so the mix is not that of the screen. The rule behind the calls is not given here.
# Biological target: Ataxin-2 (Homo sapiens) (UniProt Q99700)
# Experiment: qHTS for Inhibitors of ATXN expression.
# Format: functional
# Ataxin-2 (Homo sapiens), sequence (Q99700 whole entry): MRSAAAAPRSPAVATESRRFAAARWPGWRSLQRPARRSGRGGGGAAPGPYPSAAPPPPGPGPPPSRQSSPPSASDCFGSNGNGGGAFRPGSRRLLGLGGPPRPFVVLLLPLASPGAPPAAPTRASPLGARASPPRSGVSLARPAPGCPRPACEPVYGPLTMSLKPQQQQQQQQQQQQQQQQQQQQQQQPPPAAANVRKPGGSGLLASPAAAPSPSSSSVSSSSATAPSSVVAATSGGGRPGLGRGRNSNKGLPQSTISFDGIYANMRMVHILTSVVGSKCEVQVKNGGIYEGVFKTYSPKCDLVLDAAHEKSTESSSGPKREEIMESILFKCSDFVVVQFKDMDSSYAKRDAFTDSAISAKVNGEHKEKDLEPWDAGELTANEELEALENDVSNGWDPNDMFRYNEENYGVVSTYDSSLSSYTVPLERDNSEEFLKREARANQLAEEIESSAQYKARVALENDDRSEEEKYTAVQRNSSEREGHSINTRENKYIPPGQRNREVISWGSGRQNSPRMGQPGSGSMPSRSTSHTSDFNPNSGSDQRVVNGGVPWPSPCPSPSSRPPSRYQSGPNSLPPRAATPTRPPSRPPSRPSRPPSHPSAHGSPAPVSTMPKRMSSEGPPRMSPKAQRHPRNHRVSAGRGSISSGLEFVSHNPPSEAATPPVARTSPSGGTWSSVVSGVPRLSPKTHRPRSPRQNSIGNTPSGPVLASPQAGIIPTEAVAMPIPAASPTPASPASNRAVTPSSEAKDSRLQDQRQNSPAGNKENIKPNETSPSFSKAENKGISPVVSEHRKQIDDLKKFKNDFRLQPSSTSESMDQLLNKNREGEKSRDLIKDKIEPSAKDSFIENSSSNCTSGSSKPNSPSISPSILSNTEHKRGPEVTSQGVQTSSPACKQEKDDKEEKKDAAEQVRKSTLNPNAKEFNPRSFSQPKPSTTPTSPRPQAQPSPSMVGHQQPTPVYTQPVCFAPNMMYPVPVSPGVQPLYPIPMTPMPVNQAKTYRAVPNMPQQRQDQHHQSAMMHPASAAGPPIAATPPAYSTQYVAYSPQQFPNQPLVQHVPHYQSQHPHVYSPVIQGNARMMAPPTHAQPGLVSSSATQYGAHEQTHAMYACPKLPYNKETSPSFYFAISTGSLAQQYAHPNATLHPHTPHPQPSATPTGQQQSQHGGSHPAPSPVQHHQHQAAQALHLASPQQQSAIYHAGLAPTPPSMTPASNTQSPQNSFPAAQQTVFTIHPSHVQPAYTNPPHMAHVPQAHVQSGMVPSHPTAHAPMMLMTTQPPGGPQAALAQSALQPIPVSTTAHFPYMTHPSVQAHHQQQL
row,SMILES,Potency
1,COc1ccc(-c2csc(NC(C)c3nc4cc(Cl)c(Cl)cc4n3CCCO)n2)cc1 (stereo not drawn),39.8 µM (active)
2,O=C(CCS(=O)(=O)c1ccccc1)Nc1nc2c(s1)COc1ccccc1-2,33.6 µM (active)
3,Cc1cccn2c(=O)c3cc(C(=O)NCc4ccccc4)c(=N)n(CCOCCO)c3nc12,inactive
4,Cc1cc2cc3c(=O)[nH]c(=O)nc-3n(CC(O)C(O)C(O)CO)c2cc1C (stereo not drawn),inactive
5,Cc1ccc(S(=O)(=O)Nc2nc3n(n2)C(c2ccc(Cl)cc2)C=C(c2ccccc2)N3)cc1 (stereo not drawn),inactive
6,Cc1cccc(NC(=O)CN(C)C(=O)Cc2ccc(-c3ccccc3)cc2)c1C,inactive
7,O=C(Nc1ccc2nc(-c3ccco3)c(-c3ccco3)nc2c1)NC1CC1,inactive
8,Cc1cc(N=Nc2ccc(C)c(N=Nc3cc(C)c(N)cc3N)c2)c(N)cc1N,39.8 µM (active)
9,O=C1N=C(N2CCCCC2)S/C1=C\c1ccc(Br)cc1,inactive
10,Cc1ccc(S(=O)(=O)CCC(=O)OCCOc2ccc(Br)cc2)cc1,inactive
11,Cc1cccn2c(=O)c3cc(C(=O)NCc4cccnc4)c(=N)n(C(C)C)c3nc12,inactive
12,COc1ccc(C2CC(c3ccc(OC)cc3OC(C)=O)=NN2C(=O)c2ccccc2)cc1 (stereo not drawn),inactive
13,O=C(CCCCC(=O)NN=Cc1ccc2c(c1)CCC2)NN=Cc1ccc2c(c1)CCC2,inactive
14,C/C(=N\NC(=O)COc1ccc([N+](=O)[O-])cc1)c1ccco1,inactive
15,CCC(=O)c1cc2c(C)cc(=O)oc2c(C)c1OC(=O)C(C)C,inactive
16,NC(Cc1ccc([N+](=O)[O-])cc1)=NOC(=O)C(c1ccccc1)c1ccccc1,25.1 µM (active)
17,Cc1cccc(OCC(=O)Nc2ccc3nc(Nc4cccc(Cl)c4)cc(C)c3c2)c1,inactive
18,CSCCC(NC(=O)/C(=C/c1ccc2c(c1)OCO2)NC(=O)c1cccc([N+](=O)[O-])c1)C(=O)O (stereo not drawn),inactive
19,COc1ccc(OC)c(N/C=C/C(=O)c2ccc(OC)c(OC)c2)c1,inactive
20,CN(C)c1ccc(/C=C/c2ccc3c4ccccc4ccc3[n+]2-c2ccccc2)cc1,11.9 µM (active)
21,CCOC(=O)C(CC(=O)O)NCc1ccco1 (stereo not drawn),inactive
22,CCCCc1ccc(Nc2nc(O)cc(CCC)n2)cc1,39.8 µM (active)
23,CC(Oc1cc(F)ccc1[N+](=O)[O-])C(=O)Nc1ccc(S(=O)(=O)N2CCCC2)cc1 (stereo not drawn),inactive
24,COc1cc2sc3cc(NCCCN4CCOCC4)ccc3c(=O)c2cc1OC,inactive

row,SMILES,Potency
1,CCN(Cc1ccccc1)C(=O)CSc1ccccc1C(=O)O,inactive
2,CCCCNc1c(-c2ccc(OC)c(Sc3ccc(OC)cc3)c2)nc2cnccn12,inactive
3,Cc1ccccc1NC(=O)CN1C(=O)S/C(=C\c2ccc(-c3cc(C(=O)O)ccc3C)o2)C1=O,inactive
4,Cc1c(CN2CCC(CO)(Cc3cccc(C(F)(F)F)c3)CC2)c2ccccc2n1C,39.8 µM (active)
5,CCN1CCc2c(sc(NC(=O)c3ccc(S(=O)(=O)N4CCCC(C)C4)cc3)c2C(=O)OC)C1 (stereo not drawn),inactive
6,O=C(Nc1ccccc1)N1CCN(C2c3ccccc3-c3ccccc32)CC1,inactive
7,O=C(CCCCC(=O)NN=Cc1ccc(Cl)cc1)NN=Cc1ccc(Cl)cc1,39.8 µM (active)
8,COc1ccccc1[C@H]1C(c2ccc(F)cc2)=NN(c2ccccc2)[C@@H]1CO,inactive
9,Cn1cc(C(=O)N/N=C/C(Br)=C/c2ccccc2)ccc1=O,15.8 µM (active)
10,CCN(CC)c1ncnc2c1cnn2Cc1ccc(Cl)cc1,inactive
11,COC(=O)c1ccc(NC(=O)c2c(NCc3ccc(C)o3)sc3c2CCCC3)cc1,35.5 µM (active)
12,CC1(C)CC(=O)C2=C(C1)c1c(ccc3ccccc13)NC2c1ccc(OCC(=O)O)cc1 (stereo not drawn),inactive
13,C/C(=N\N1C(=O)c2ccccc2NC1c1ccco1)c1ccccc1O (stereo not drawn),2 µM (active)
14,COCCNC(=O)Nc1ccc2nc(-c3ccco3)c(-c3ccco3)nc2c1,inactive
15,CC1(C)Cc2c(cnn2-c2cccc(F)c2)C(NC(=O)CSc2ccccn2)C1 (stereo not drawn),inactive
16,NC(=O)c1cc2ccc(O)cc2o/c1=N\c1ccccc1,inactive
17,Cc1c2c(n3c(nc4ccccc43)c1C#N)N(CCCN(C)C)CC2,inactive
18,C/C(CC(=O)NCc1ccco1)=N\NC(=O)Cc1ccc(-c2ccccc2)cc1,inactive
19,Cc1cc(C)cc(NC(=O)c2sc3nc(C)cc(C)c3c2N)c1,inactive
20,CCOC(=O)C(=Cc1ccc(-n2ccnc2)cc1)C(=O)OCC,25.1 µM (active)
21,Cc1c(C)n(Cc2ccccc2)c2ccc(C(=O)O)cc12,inactive
22,C=CCOc1ccccc1CN(C(=O)CCl)c1ccc2c(c1)OCO2,39.8 µM (active)
23,CCN(CC)c1ccc(/C=C(\C#N)c2ccccn2)cc1,inactive
24,Cc1ccc(N2C(=O)CC(Sc3nc4ccccc4o3)C2=O)cc1Cl (stereo not drawn),39.8 µM (active)

row,SMILES,Potency
1,O=S(=O)(N/N=C1\CCCc2ccccc21)c1ccccc1,inactive
2,CCn1nc(NC(=O)c2ccccc2)c2cc3cccc(C)c3nc21,inactive
3,COc1ccc(-c2nc3c4ccccc4ccn3c2Cc2ccccc2)cc1OC,39.8 µM (active)
4,COc1ccc(C2CC(c3ccccc3Cl)=NN2c2ccc(S(N)(=O)=O)cc2)cc1 (stereo not drawn),inactive
5,CCOC(=O)c1c(C)[nH]c(C(=O)COC(=O)CCNS(=O)(=O)c2ccc(NC(C)=O)cc2)c1C,inactive
6,CCCOc1ccc(C(=O)NNC(=S)NC(=O)CC)cc1,31.6 µM (active)
7,O=C1OCCN1C(=O)[C@H]1[C@H](c2ccccc2)C(c2ccc(F)cc2)=NN1c1ccccc1,inactive
8,Nc1nc(Br)c2ccccc2c1-c1ccccc1,inactive
9,N#CC1=C(N)N2C(=C(C#N)C1c1cccc(Br)c1)Nc1ccccc12 (stereo not drawn),inactive
10,CCNc1cccc2c1C(=O)N(C)C2=O,inactive
11,O=C(NP(=O)(N1CCOCC1)N1CCOCC1)C1=C(N2CCOCC2)/C(=C\c2ccccc2)CC1,inactive
12,COC(=O)c1ccc(NC(=O)CS(=O)(=O)c2ccccc2)cc1,inactive
13,Cn1c(=O)n(CCOc2ccc([N+](=O)[O-])cc2)c2ccccc21,inactive
14,CN1CCN(c2ccccc2NC(=S)NC(=O)c2cc3ccccc3o2)CC1,39.8 µM (active)
15,O=C(NCc1cccnc1)/C(=C\c1ccc(-c2ccc(Cl)c(Cl)c2)o1)S(=O)(=O)c1ccccc1,22.4 µM (active)
16,Cc1cc(C)c2c(CC(=O)O)c(C)[nH]c2c1,inactive
17,COc1cccc2sc3ccc(NCc4ccc5c(c4)OCO5)cc3c(=O)c12,inactive
18,Cc1ccc2nc(C3CCCCC3)c(Cc3cccc(Cl)c3)n2c1,39.8 µM (active)
19,COc1ccc(-c2onc3ccc(C(C)=O)cc23)cc1,inactive
20,COc1ccc(OC)c2sc(N(CCCN(C)C)C(=O)CCS(=O)(=O)c3ccccc3)nc12,25.1 µM (active)
21,Nc1ccccc1-n1nc2ccc3ccccc3c2n1,inactive
22,CCCn1nc(NC(=O)c2ccco2)c2cc3cc(C)ccc3nc21,inactive
23,Cc1cc(=O)oc2cc(OC(=O)c3ccco3)ccc12,inactive
24,Cc1nnc(N/N=C/c2ccc(-c3ccc(Br)cc3)o2)n1N,inactive

row,SMILES,Potency
1,COCCNc1nc(NCc2ccc(C(C)C)cc2)c2sccc2n1,35.5 µM (active)
2,Cn1nnc(NC(=S)NC(=O)c2ccc3ccccc3c2)n1,inactive
3,Cc1ccc(NC(=O)CSc2cccc3cccnc23)c(C)c1,39.8 µM (active)
4,CCOC(=O)c1cnc(-c2ccccc2O)nc1Cl,inactive
5,CCOc1ccc(Cl)cc1S(=O)(=O)N1CCC(C(=O)NC2CC2)CC1,inactive
6,CCc1cc2c(CN3CCN(Cc4ccccc4)CC3)cc(=O)oc2cc1O,inactive
7,CC(C)(C)NC(=O)C(c1ccc(-c2ccccc2)cc1)N(C[C@H]1CC[C@@H]([C@@H]2CC[C@H](CO)O2)O1)C(=O)c1ccc(-c2ccccc2)cc1 (stereo partly drawn),35.5 µM (active)
8,O=C(O)c1cc(/C=C/c2ccc(N3CCOCC3)cc2)nc2ccccc12,inactive
9,Cc1occc1-c1nnc(SCC(=O)NC2CCCCC2)o1,inactive
10,CCOC(=O)c1s/c(=N\C(=O)/C=C/c2cccs2)n(C)c1C,inactive
11,O=C(c1cc(-c2ccc(F)cc2)nc2ccccc12)N1CCN(C2CCS(=O)(=O)C2)CC1 (stereo not drawn),inactive
12,COc1ccc(-c2nn(-c3ccccc3)cc2/C=N/Nc2ccc3ccccc3n2)cc1OC,inactive
13,N#CC(C#N)=Cc1cnc(O)c(C#N)c1Nc1ccccc1,inactive
14,Cc1cc(C)c2c(N)c(C(=O)Nc3nccs3)sc2n1,inactive
15,COc1cc(/C=C/C(=O)OCC(=O)N2CCC(Cc3ccccc3)CC2)ccc1O,inactive
16,Cc1cc(C)c(C(=O)Nc2ccccc2)c(CC(C)(C)C(=O)O)c1,inactive
17,CN(C(=O)COC(=O)c1ccc([N+](=O)[O-])cc1N)c1ccccc1,inactive
18,c1ccc(C2CC(c3cccs3)=NN2c2ccccc2)cc1 (stereo not drawn),inactive
19,CCCCC(=O)NC(c1ccco1)c1cc(Cl)c2cccnc2c1O (stereo not drawn),inactive
20,CCc1cc(=O)oc2c3c(c(Cl)cc12)OCN(Cc1cccc(OC)c1)C3,inactive
21,COc1ccc(-c2c(C)c3ccc(O)c(CN4CCOCC4)c3oc2=O)cc1OC,inactive

# From ChEMBL document CHEMBL1201862, “PubChem BioAssay data set” (2004)
